From PubChem BioAssay AID743382 (National Center for Advancing Translational Sciences (NCATS), 2014)
The source made the active and inactive calls. Calls follow the shape of the full dose curve.

Assay: qHTS for Inhibitors of PI5P4K: BT474 Cell Proliferation Assay for Probe SAR
Details: CellTiter-Glo ATP luminescence, 72 h
Text: In addition to finding PI5P, we discovered the type II phosphatidylinositol 5-phosphate 4-kinase (PI5P4K) family (alpha, beta, gamma isoforms) that catalyze the conversion of PI5P to PI(4,5)P2. Alternatively, PI(4,5)P2 can also be synthesized through phosphatidylinositol-4-phosphate (PI4P) by the type I phosphatidylinositol 4-phosphate 5-kinases (PI4P5K). These PI5P4K enzymes therefore represent one way by which cells can regulate endogenous PI5P levels and play important roles in insulin signaling and in stress responses. […] A qHTS PI5P4K-alpha ADP-Glo assay was developed to identify specific modulators of human PI5P4K, phosphatidylinositol-5-phosphate 4-kinase (Type II PIPK). […]
BT474 cells were cultured in DMEM with 10% FBS and plated in 1536-well white solid-bottom tissue-culture treated plates at a density of 500 cells per 5 microL well. […] After 72 hours of incubation at 37 degrees C 5% CO2 the level of ATo was measured using the Cell Titer Glo luciferase-coupled ATP detection system from Promega. This assays monitors cells by quantitating the amount of ATP present by luciferase, which in the presence of ATP converts pro-luciferin into the luminescent luciferin product. A compound that inhibits cell proliferation would result in a decrease in luminescence. […] The luminescence was read on a Viewlux (Perkin Elmer) plate reader.

Row | Structure (SMILES) | Potency
1 | O=C1Nc2ccc(C(=O)c3ccco3)cc2/C1=C/c1cc(Cl)c(O)c(Cl)c1 | 10.5 µM (active)
